Results on 95 molecules are retold here after PubChem BioAssay AID868 (SRMLSC, 2007).

Molecules are shown by their SMILES. Screen size: about 190,000 compounds; about 3,500 (1.8%) were called active. The sample as a whole holds a higher share of actives than the screen did. A number with no mark means an inactive call.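 How the source made its calls: active means inhibition above a set limit, 3 SD over mean compound inhibition (cut at about 8.4% in these data); inactive means the rest.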

This assay in a line: RAM signaling blockers in budding yeast – dse1pr::URA3 reporter, 5-FOA selection, primary screen (AID 868).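 Further: 0% = DMSO-only wells with no growth and 100% = 10 µM 1-NA-PP1 full growth; inhibition rescues growth on 5-FOA so higher OD means more RAM inhibition.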 To be noted: S. cerevisiae dse1pr::URA3 reporter, 5-FOA growth OD615, 2 d; at 50 µM; stronger effect = higher value; analog-sensitive cbk1-as2 kinase mutant strain.
What is called inhibition is the change of the read-out against control, counted positive when it falls. In the case of `COc1ccc(F)c(-c2nc(CN3CCC(c4ccccc4)CC3)c(C)o2)c1`, the inhibition was 1.5%.

With `COc1ccc(C(=O)COC(=O)c2ccc3ccccc3n2)cc1`, the inhibition was -0.53%.

Regarding `CN(C)CCCO/N=C(\c1ccccc1)c1ccncc1`, the inhibition is 1.14%.

As to `CN(C)CCCNC(=S)NCc1ccc(Cl)cc1`, the inhibition is 0.25%.

For the molecule `CCN(CC)CCNC(=O)c1sc2ncn(CC(=O)Nc3ccc(C)c(Cl)c3)c(=O)c2c1C`, the inhibition was 0.37%.

For the molecule `C=CCn1c(CCc2ccc(OC(C)C)cc2)n[nH]c1=S`, the inhibition was -0.6%.

Consider `CCC1C/C(=C/c2cccs2)C(=O)/C(=C/c2cccs2)C1` (stereo not given), for which the inhibition was 14.8% (active).

For the molecule `C/C(CC(=O)N1CCN(C=O)CC1)=N\NC(=O)c1ccc(Br)cc1`, the inhibition was 2.35%.

As to `COc1ccc(-c2nnc(SC(C)C#N)o2)cc1` (stereo not given), the inhibition is -0.45%.

Take `CCCNC(=O)c1c(Cl)cnn1-c1ccc(C)cc1`: the inhibition was -1.52%.

As to `CCc1ccc2nc3sc(C(=O)Nc4nnc(CC)s4)c(N)c3cc2c1`, the inhibition is 8.98% (active).

In the case of `O=C(CSc1nc(-c2ccccc2)cs1)Nc1cccc([N+](=O)[O-])c1`, the inhibition is 11.7% (active).

Turning to `C=CCn1cc(-c2cccc(C(F)(F)F)c2)cc(C#N)c1=O`, the inhibition is 1.24%.

With `COc1ccc(OC)c(/C=C/C(=O)OCC(=O)Nc2ccc3c(c2)OCCO3)c1`, the inhibition was 7.42%.

As to `Cc1ccccc1Nc1nc(N)nc(CSc2ccccc2)n1`, the inhibition is -0.26%.

On to `CCOC(=O)c1c(C)nc2c(c1C)c(=O)oc1ccccc12`, for which the inhibition was 18.6% (active).

In the case of `N#CC(=C1SC=CS1)c1nc(-c2ccccc2)cs1`, the inhibition is 3.35%.

Take `O=C(CSc1ccccc1)Nc1nnc(/C=C/c2ccccc2)s1`: the inhibition was 3.72%.

For `O=C(COC(=O)CSc1nnc(-c2ccc(Cl)cc2)o1)Nc1cc(Cl)cc(Cl)c1`, the inhibition was 2.39%.

Consider `COc1ccccc1Nc1ncnc2c1oc1ccccc12`, for which the inhibition was 5%.

For the molecule `CCNC(=S)N1CCC(c2nc3cc(C)c(C)cc3[nH]2)CC1`, the inhibition was -0.13%.

Regarding `O=C(O)C1CCCN(S(=O)(=O)c2cccc3cccnc23)C1` (stereo not given), the inhibition is 2.19%.

`O=C(CCN1C(=O)/C(=C/c2cccs2)SC1=S)NNC(=O)c1cccc(O)c1`: the inhibition is 9.69% (active).

Regarding `Cc1nn(-c2ccccc2)c(C)c1NC(=O)CCl`, the inhibition is 3.63%.

For `CN(CCc1cnn(C)c1)Cc1cn(C)nc1-c1ccccc1F`, the inhibition was 0.12%.

Take `Nc1cc(C(F)(F)F)ccc1N1CCOCC1`: the inhibition is 2.42%.

On to `CC(=O)Nc1ccccc1NC(=O)c1cc(C)cc(C)c1`, for which the inhibition was 1.49%.

`Cc1cccc(/C(N)=N/OC(=O)c2ccccc2Cl)c1`: the inhibition was -0.84%.

On to `Cc1cc(NC(=O)COC(=O)COc2ccc(Cl)cc2C)c([N+](=O)[O-])cc1C`, for which the inhibition was 10.1% (active).

`COc1ccc(CCN=C2SCC(=O)N2Cc2ccccc2)cc1OC`: the inhibition is 0.24%.

Regarding `Cc1ccc(-c2csc(NC(=O)c3cccs3)n2)cc1`, the inhibition is 3.07%.

With `Cc1cc(/C=C2/SC(=O)N(CC(=O)OC(C)C)C2=O)c(C)n1C`, the inhibition is 4.99%.

Consider `CN1C(=O)/C(=N/OC(=O)c2ccccc2Br)c2ccccc21`, for which the inhibition was 4.91%.

With `COc1cc(OC)cc(-c2nnc(N(C)C(=O)c3ccncc3)s2)c1`, the inhibition was 0.96%.

For `COc1cccc(NC(=O)CN(C)C(C)C(=O)Nc2ccc(C#N)cc2)c1` (stereo not given), the inhibition is 1.87%.

As for `CC(C)(C)[C@H]1C=C(C(=O)NCc2ccccc2)O[C@@H](OCc2ccc(CO)cc2)C1`, the inhibition was 3.51%.

As for `Cc1ccc(SCC(=O)c2cc(C)c(OC(=S)N(C)C)c(C)c2)cc1`, the inhibition is 9.5% (active).

For `COc1ccc(/C=C/C(=O)c2cc(Br)ccc(=O)c2O)cc1`, the inhibition was 1.75%.

In the case of `Nc1ncnc(Nc2cccc(Cl)c2Cl)n1`, the inhibition is 0.27%.

In the case of `CCc1c(C)sc(NC(=O)/C=C/c2ccc3c(c2)OCO3)c1C(=O)OC`, the inhibition was 2.35%.

In the case of `CC1CCCC(C)N1/N=C/c1ccccc1OC(F)F` (stereo not given), the inhibition was -0.37%.

On to `CC(C)Oc1ccc(Cc2n[nH]c(=S)n2Cc2ccccc2)cc1Cl`, for which the inhibition was 9.13% (active).

Turning to `COc1ccc(-c2noc(CSc3ccc(C)cc3)n2)cc1`, the inhibition was 2.24%.

Consider `C=CCc1ccccc1OCC(=O)N/N=C/c1ccccc1OCC`, for which the inhibition is 12.4% (active).

In the case of `CCSc1nc(-c2ccc(OC)cc2)cc(-c2ccc(OC)cc2)c1C#N`, the inhibition is 6.16%.

For the molecule `O=C(CN1C(=O)CC(c2ccccc2)=Nc2ccccc21)NC1CCCCC1`, the inhibition was 0.45%.

With `CCN(CC)CC1(O)CCN(C(=O)c2ccc(Cl)c(Cl)c2)CC1`, the inhibition was 1.77%.

As for `S=c1ccc2ccccc2[nH]1`, the inhibition was -0.88%.

In the case of `O=C(Nc1ccn(Cc2ccccc2)n1)c1cccc(F)c1`, the inhibition is 0%.

On to `COC(=O)c1cc2occc2n1Cc1nc(-c2ccccc2C)oc1C`, for which the inhibition is 10.4% (active).

In the case of `COc1ccc(CCNc2nc(-c3cccc(NC(C)=O)c3)cs2)cc1OC`, the inhibition is -0.26%.

Regarding `Cc1ccc(-c2noc(CN3CCN(Cc4ccccc4)CC3)n2)cc1`, the inhibition is 1.83%.

In the case of `CS(=O)(=O)N1CCc2cc(C(=O)Nc3ccccc3)ccc21`, the inhibition was 3.82%.

Take `O=C(CSc1nncs1)NC1CCCc2ccccc21` (stereo not given): the inhibition is 0.4%.

With `CCCCCOc1ccc(CSC2=NCCN2)cc1[N+](=O)[O-]`, the inhibition was -0.98%.

For the molecule `Cc1ccc2[nH]cc(CCNC(=O)c3ccc([N+](=O)[O-])cc3)c2c1`, the inhibition is -1.27%.

On to `COc1ccccc1NC(=O)/C=C/C(=O)O`, for which the inhibition is 2.02%.

For the molecule `CCN(CC)S(=O)(=O)c1ccc(N(C)CCc2ccc(OC)c(OC)c2)nc1`, the inhibition is 1.33%.

As for `NC(=O)C[n+]1cccc(C(N)=O)c1`, the inhibition is 1.51%.

For `COc1ccc2[nH]c(C)c(CCN(Cc3cccs3)C(=S)Nc3ccccc3OC)c2c1`, the inhibition is 2.4%.

On to `COc1ccccc1N1CCN(C(=O)c2cc3c(-c4ccc(Cl)cc4)nn(C)c3s2)CC1`, for which the inhibition is 5.62%.

In the case of `CC(=O)NC1C(Oc2ccc(C=O)cc2)OC(COC(C)=O)C(OC(C)=O)C1OC(C)=O` (stereo not given), the inhibition is 1.12%.

Consider `C=CCOC(=O)C1=C(C)N=C2SCCC(=O)N2C1/C=C/c1ccccc1OC` (stereo not given), for which the inhibition is 1.62%.

`COc1cc2ccccc2cc1C(=O)Nc1ccc(S(=O)(=O)Nc2cc(C)on2)cc1`: the inhibition is 9.69% (active).

For `CC(C)(C)N(Cc1ccccc1)C(=O)COC(=O)CCc1c[nH]c2ccccc12`, the inhibition is 10.3% (active).

`COC(=O)c1ccc(NCC(=O)c2ccccc2)cc1`: the inhibition is 0.14%.

Take `Cc1ccsc1C1C(C#N)=C(N)OC2=C1C(=O)CC(C)C2` (stereo not given): the inhibition is 2.12%.

For the molecule `Cc1ccc(N=Cc2c(O)n(-c3nccs3)c(=O)c3ccccc23)c(C)c1`, the inhibition is 8.99% (active).

`O=C(CSc1cccc[n+]1[O-])c1ccc(-c2ccccc2)cc1`: the inhibition was 0.55%.

`O=C(/C=C/c1ccccc1)c1ccccc1O`: the inhibition is -0.67%.

For the molecule `COc1ccc(Cl)cc1NC(=O)NC(C)C(C)(C)C` (stereo not given), the inhibition is 12.8% (active).

On to `CCOC(=O)Cc1ncccc1C(=O)Nc1ccc(OC(F)(F)F)cc1`, for which the inhibition is -0.27%.

For `CCOC(=O)c1sc(/N=C/C2=C(O)CC(C)(C)CC2=O)c(C(=O)OCC)c1C`, the inhibition was 4.52%.

Regarding `N#Cc1nc(Cc2cccc3ccccc23)oc1NCc1ccc2c(c1)OCO2`, the inhibition was 11% (active).

On to `COc1ccc2oc(-c3cccc(NC(=O)CSc4ccc(Cl)cc4)c3)nc2c1`, for which the inhibition is 10.3% (active).

As to `O=C(OCc1ccc(Br)cc1)c1cccc(-c2nnc(-c3ccccc3)o2)c1`, the inhibition was 12% (active).

For `CCCCNC(=O)CSc1nc2ccc(NC(=O)CSc3nnc(N)s3)cc2s1`, the inhibition is 2.71%.

Turning to `CCOc1cc(/C=C2/C(=N)N3OC(C)=CC3=NC2=O)ccc1OC`, the inhibition is 4.09%.

With `CCCCOC(=O)Nc1sc2nc(C)cc(C)c2c1-n1cccc1`, the inhibition was 9.53% (active).

In the case of `CCOC(=O)N1CCN(C(=O)c2cc3c(ccc4ccccc43)oc2=O)CC1`, the inhibition is 4.45%.

As to `COc1ccc(-c2nn(-c3ccccc3)cc2/C=C\C(=O)Nc2ccc(C(=O)O)cc2)cc1`, the inhibition was 9.89% (active).

In the case of `O=C(CSc1nc(-c2ccco2)cc(C(F)(F)F)n1)NCc1cccs1`, the inhibition was 5.13%.

With `CCCC(=O)n1nc(NCc2ccc(OC)cc2)nc1NCc1ccc(OC)cc1`, the inhibition is 6.99%.

Turning to `Cc1c(NC(=S)Nc2ccccc2)c(=O)n(-c2ccccc2)n1C`, the inhibition is 2.71%.

`CC(=O)Nc1cccc(Oc2cc(C#N)c(C#N)cc2N2CCOCC2)c1`: the inhibition is 0.91%.

As to `O=C(/C=C/c1ccc(Cl)c([N+](=O)[O-])c1)c1cccnc1`, the inhibition is 1.34%.

For `COC(=O)Nc1sc2nc(C)cc(C)c2c1-n1cccc1`, the inhibition was 0.22%.

With `NS(=O)(=O)c1ccc(NC(=S)NC(=O)c2cccnc2)cc1`, the inhibition was 0.14%.

Take `COc1ccc(C)cc1NC(=S)Nc1ccccc1SC`: the inhibition is 0.14%.

For `N#Cc1c(-c2ccc(F)cc2)nc(-c2ccccc2)[nH]c1=O`, the inhibition was 1.19%.

Regarding `Cc1ccc(-n2nc(C)c(/C=N/NC(=O)c3cccs3)c2Cl)cc1`, the inhibition was 5.29%.

For the molecule `COc1ccc(-c2nc(-c3ccccc3)no2)c(OC)c1`, the inhibition was -0.68%.

Take `CCOC(=O)c1sc2nc(CSCC(=O)OCc3ccc(C(=O)OC)o3)[nH]c(=O)c2c1C`: the inhibition is 12.6% (active).

Take `COc1cc(/C=N/NC(=S)Nc2cccnc2)cc(OC)c1O`: the inhibition is 0.73%.

For `CC12CN(NC(=O)c3ccc(Cl)cc3)C3(C#N)CC1CCC23C` (stereo not given), the inhibition is -0.13%.
